Values joined by “and” are separate entries in the source; they are usually repeats but may differ in a detail not shown here. Identical values can stand only once. Compounds without any hit were thinned out: in the full panel of roughly 83,000, 20% have a hit.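 Results are percent growth after 48 hours of single-concentration exposure. 100 means growth as in untreated cells, lower positive values show inhibition; negative values down to -100 show cell death.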 Active and inactive are the calls of the source. Rule for the calls: active = growth percent below 10; inactive = the rest.
Columns and labels:
Test in all cases: NCI-60 one-dose screen, 48 h (100 = growth as untreated, 0 = no growth, -100 = all killed)
Settings in all cases: 10 µM unless noted
NCI-H23 lung = test system: NCI-H23 lung
NCI-H226 lung = test system: NCI-H226 lung
NCI-H322M lung = test system: NCI-H322M lung
HOP-62 NSCLC = test system: HOP-62 NSCLC
NCI-H460 lung = test system: NCI-H460 lung
HOP-92 NSCLC = test system: HOP-92 NSCLC
NCI-H522 lung = test system: NCI-H522 lung
A549/ATCC NSCLC = test system: A549/ATCC NSCLC
786-0 renal = test system: 786-0 renal
COLO 205 colon = test system: COLO 205 colon
DU-145 prostate = test system: DU-145 prostate
K-562 leukemia = test system: K-562 leukemia
MALME-3M melanoma = test system: MALME-3M melanoma
MDA-MB-231 breast = test system: MDA-MB-231 breast
RXF 393 renal = test system: RXF 393 renal
SF-268 CNS = test system: SF-268 CNS
SF-295 CNS = test system: SF-295 CNS
SF-539 CNS = test system: SF-539 CNS
UACC-257 melanoma = test system: UACC-257 melanoma
M14 melanoma = test system: M14 melanoma

Measured: growth

CON1CCC[C@]2(C)[C@H]3CC[C@@H]4[C@H]5[C@@H](O)C(C)(C)CC[C@]5(CO)CC[C@@]4(C)[C@]3(C)CC[C@H]2C1(C)C
inactive: NCI-H23 lung 102% | NCI-H226 lung 92.8% | NCI-H322M lung 109% | HOP-62 NSCLC 95.6% | NCI-H460 lung 102% | HOP-92 NSCLC 116% | NCI-H522 lung 84% | A549/ATCC NSCLC 94.2% | 786-0 renal 100% | COLO 205 colon 105% | DU-145 prostate 99% | K-562 leukemia 87% | MALME-3M melanoma 110% | MDA-MB-231 breast 90.5% | RXF 393 renal 112% | SF-268 CNS 100% | SF-295 CNS 102% | SF-539 CNS 106% | UACC-257 melanoma 97.5% | M14 melanoma 99.6%

COC1/C=C/OC2(C)Oc3c(C)c(O)c4c(O)c(c(C=NOC(c5ccccc5)c5ccccc5)c(O)c4c3C2=O)NC(=O)/C(C)=C/C=C/C(C)C(O)C(C)C(O)C(C)C(OC(C)=O)C1C (centres undefined)
active: HOP-62 NSCLC -89.5% | NCI-H460 lung 2.85% | HOP-92 NSCLC -8.12% | COLO 205 colon -88.2% | MDA-MB-231 breast 8.78% | RXF 393 renal -3.93% | SF-295 CNS 1.59%
inactive: NCI-H23 lung 21.8% | NCI-H226 lung 20.3% | NCI-H322M lung 47.4% | NCI-H522 lung 13% | A549/ATCC NSCLC 16.3% | 786-0 renal 12.2% | DU-145 prostate 37.9% | K-562 leukemia 17.1% | MALME-3M melanoma 23.5% | SF-268 CNS 44.2% | SF-539 CNS 31.3% | UACC-257 melanoma 12.2% | M14 melanoma 23.2%

CCC(=C(c1ccc(OCCCN(C)C)cc1)c1ccc(OCCCN(C)C)cc1)c1ccc(Cl)cc1
active: NCI-H23 lung -80% | NCI-H226 lung -66.8% | NCI-H322M lung -96.8% | HOP-62 NSCLC -78% | NCI-H460 lung -71.1% | HOP-92 NSCLC -80% | NCI-H522 lung -66.5% | A549/ATCC NSCLC -69.9% | 786-0 renal -86.8% | COLO 205 colon -67.3% | DU-145 prostate -90.8% | K-562 leukemia 0.345% | MALME-3M melanoma -79.6% | MDA-MB-231 breast -85% | RXF 393 renal -82.7% | SF-268 CNS -78.3% | SF-295 CNS -87.4% | SF-539 CNS -93.2% | UACC-257 melanoma -77.1% | M14 melanoma -83.5%

O=C(CC1(O)C(=O)Nc2ccc(Br)cc21)c1ccc(Cl)cc1 (centres undefined)
inactive: NCI-H23 lung 96.8% | NCI-H226 lung 80.1% | NCI-H322M lung 105% | HOP-62 NSCLC 88.7% | NCI-H460 lung 106% | HOP-92 NSCLC 86.1% | NCI-H522 lung 81% | A549/ATCC NSCLC 90.5% | 786-0 renal 114% | COLO 205 colon 109% | DU-145 prostate 107% | K-562 leukemia 98.2% | MALME-3M melanoma 103% | MDA-MB-231 breast 98.8% | RXF 393 renal 96.4% | SF-268 CNS 97.5% | SF-295 CNS 106% | SF-539 CNS 108% | UACC-257 melanoma 88.1% | M14 melanoma 99.3%

Clc1ccc(CNc2ccc3nc(CCC4CCCCC4)[nH]c3c2)cc1
active: COLO 205 colon -63.3% | K-562 leukemia 6.84%
inactive: NCI-H23 lung 66.4% | NCI-H226 lung 71.4% | NCI-H322M lung 87.9% | HOP-62 NSCLC 79% | NCI-H460 lung 60.6% | HOP-92 NSCLC 28.8% | NCI-H522 lung 54.8% | A549/ATCC NSCLC 59.8% | 786-0 renal 58.9% | DU-145 prostate 83.5% | MALME-3M melanoma 31.4% | MDA-MB-231 breast 62.8% | RXF 393 renal 52% | SF-268 CNS 79% | SF-295 CNS 73.4% | SF-539 CNS 69.6% | UACC-257 melanoma 71.4% | M14 melanoma 45%

Clc1ccc(/C=N\N2CCCCCC2)cc1
inactive: NCI-H23 lung 97.8% | NCI-H226 lung 93.8% and 125% | NCI-H322M lung 104% | HOP-62 NSCLC 105% and 95.9% | NCI-H460 lung 108% and 119% | NCI-H522 lung 123% and 83.6% | A549/ATCC NSCLC 94.2% and 104% | 786-0 renal 101% and 97.5% | COLO 205 colon 124% and 130% | DU-145 prostate 112% and 102% | K-562 leukemia 87.7% | MALME-3M melanoma 98% | MDA-MB-231 breast 89.7% and 99.9% | RXF 393 renal 92% and 119% | SF-268 CNS 103% and 115% | SF-295 CNS 96.4% and 95.9% | SF-539 CNS 115% and 92% | UACC-257 melanoma 104% and 109% | M14 melanoma 104% and 111%

CC(C)(C)c1cc(C(C)(C)c2ccccc2)cc(Cc2cc(C(C)(C)c3ccccc3)cc(C(C)(C)C)c2O)c1O
inactive: NCI-H23 lung 108% | NCI-H226 lung 90.9% | NCI-H322M lung 97.1% | HOP-62 NSCLC 108% | NCI-H460 lung 105% | HOP-92 NSCLC 55.1% | NCI-H522 lung 79.2% | A549/ATCC NSCLC 101% | 786-0 renal 103% | COLO 205 colon 123% | DU-145 prostate 123% | K-562 leukemia 48% | MALME-3M melanoma 97.4% | MDA-MB-231 breast 105% | RXF 393 renal 95.5% | SF-268 CNS 98.4% | SF-295 CNS 116% | SF-539 CNS 101% | UACC-257 melanoma 105% | M14 melanoma 116%

From PubChem BioAssay (NCI)
